# Pf growth 96h – P. falciparum growth inhibition at 96 hours | P. falciparum luciferase reporter growth, 96 h | AID 504834 | Potency, µM (titrated, usually from 28.7 µM), for inactives: at the highest dose activity change, negative = inhibition, actives largely listed as inhibitors | 320,000 compounds, 6.9% hits; further: potency means the concentration at half of the fitted maximal effect; on the % scale 0 is the no-effect control and ±100 the full control effect
#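 Readout is luminescence from an integrated firefly luciferase in P. falciparum. Red cells, 2% hematocrit and 0.05% parasitemia final, were cultured with compound through two parasite generations (96 hours) at 37 C, 5% CO2.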
# SARS PLpro yeast – SARS-CoV PLP inhibition in yeast | S. cerevisiae expressing SARS-CoV PLpro, growth rescue | Potency, µM (doses to about 32.9 µM), without a hit: at the top dose activity, positive = growth rescue, usual class: activators | 330,000 compounds, 0.19% hits | AID 485353; calls by dose curve; further: potency means the concentration at half of the fitted maximal effect; 0% is about no effect; nearly all actives have a fitted effect of over 55% in size
# Cycloheximide cs – affects cycloheximide protein synthesis inhibition readout, counter-screen. AID 2314. 300,000 compounds, 12% hits. cell reporter, cycloheximide protein synthesis inhibition counterscreen. max response, %; in the data active means max response mostly above about 13%, no sharp cut-off; inactive means mostly below about 14%; further: read at 38.3 µM for the half of the compounds with a filed dose; 0% is about no effect
# Pf growth 48h – inhibits P. falciparum growth in the first generation, 48 h; P. falciparum luciferase growth in erythrocytes, 48 h; Potency, µM (series often up to 28.7 µM), for inactives: at the top dose activity change, negative = inhibition, most hits filed as inhibitors; 310,000 compounds, 5.9% hits; further: potency means the concentration at half of the fitted maximal effect; on the % scale 0 is the no-effect control and ±100 the full control effect
#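 Here the parasites carry a stable luciferase gene and grow inside erythrocytes in Albumax-based RPMI medium with compound for one erythrocytic cycle. Activity is scored as loss of luminescent signal.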
# AMA1-RON2 inh – disrupts binding of P. falciparum AMA1 to RON2; AlphaScreen AMA1-biotinylated RON2 peptide binding; Potency, µM (top dose mostly 58.2 µM), inactives show at the top dose activity change, negative = inhibition, hits mostly inhibitors; 360,000 compounds, 0.2% hits; AID 720542;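 further: potency means the concentration at half of the fitted maximal effect; 0% = vehicle wells and -100% = peptide control; nearly all actives have a fitted effect of over 45% in size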
#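 AMA1 (3D7) with his tag at 25 nM final met compounds first, then biotinylated RON2 peptide at 25 nM; detection used donor plus acceptor beads, 10 µg/mL apiece, read by AlphaScreen after 30 min at room temperature.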
# Shiga toxin inh – inhibitors of Shiga toxin in Vero cells; Vero cells, Shiga toxin protein synthesis inhibition reporter; inhibition, % at 38.7 µM; 290,000 compounds, 9.2% hits; in the data active means inhibition mostly above about 28%, no sharp cut-off; inactive means mostly below about 43%; further: 0% is about no effect
# Numbers without * were called inactive; ? = inconclusive; nt = no result shown; ! = not active in a repeat; [ ] = another dose, or the depositor's remark. Compounds with a hit are over-represented: about 19% of the library has one in this group of screens. Unless noted, the call rests on the fitted dose curve; in most records, active means well fitted curve in the direction sought with a large enough effect; inconclusive means small, poorly fitted or top-dose-only effect, or another doubt; inactive means no such curve, though single readings can be large; an effect the other way counts as inactive or inconclusive.
SMILES,Pf growth 96h,SARS PLpro yeast,Cycloheximide cs,Pf growth 48h,AMA1-RON2 inh,Shiga toxin inh
N#C/C(=C\c1ccc[nH]1)C(=O)N1CCCCC1,17%,-2%,9,?,19%,13
O=C(NCC1CCCO1)c1cc(C(=O)C2CCCCC2)c[nH]1 (centres undefined),?,-4%,13,?,-2%,22
COC(=O)C1=C[C@@H](C(=O)OC)C2C3=C(C(=O)[C@]2(C)NC(=O)c2ccccc2)[C@H](C)[C@@H]2C(=O)N(C)C(=O)[C@@H]2[C@@H]3C1 (some centres undefined),nt,nt,-4,nt,nt,3
O=C(NCc1ccccc1)c1ccc(NC(=O)c2ccccc2F)cc1,?,-4%,-5,-6%,13%,-9
CC(=O)Oc1ccccc1N(C(C)=O)S(=O)(=O)c1ccc2ccccc2c1,2.3µM*,-1%,11,-13%,6%,23
Fc1ccc(Cc2nnc(-c3cccs3)o2)cc1,?,-33%,33*,47%,0%,43*
CCOC(=O)C1=C(N)Oc2cc(C)n(CCc3ccc(OC)c(OC)c3)c(=O)c2C1c1cccnc1 (centres undefined),10µM*,3%,3,2.3µM*,0%,-11
COC(=O)c1[nH]c2ccc(F)cc2c1NC(=O)Nc1ccc(OC)cc1,?,-1%,-1,20%,2%,-3
COc1ccc(-c2cc(-c3ccc(C)cc3)n[nH]2)c(O)c1,34%,-5%,44*,?,74%,94*
CC(=O)N1CCc2ccc([N+](=O)[O-])cc21,nt,nt,nt,nt,-8%,nt
CCC1c2ccccc2C(=O)C1C(N)=O (centres undefined),nt,nt,nt,nt,-2%,nt
CCOc1ccc(NC(=O)NCc2ccco2)cc1,4%,-1%,12*,27%,-8%,25
CCc1nc2ccccc2n1CCc1ccccc1,54%,16%,-2,?,-4%,-2
CCCCN(C)CCCNC(=O)c1cccc(N2CCCC2=O)c1,?,-2%,3,nt,0%,-11
Cc1cc(C)n2c(Br)c(CN3CCCC(C)C3)nc2n1 (centres undefined),22%,15%,10,1%,-8%,7
CCN1CCc2c(sc(NC(=O)c3ccc(S(=O)(=O)N4CCCC4)cc3)c2C(=O)NC)C1,15µM*,-6%,-2,10µM*,-15%,-14
CC(C)CN(C(=O)c1cc(Cl)nc2ccccc12)C1CCS(=O)(=O)C1 (centres undefined),35%,-2%,nt,?,0%,nt
Cc1ccc(O)c(NC(=S)NC(=O)c2ccccc2Cl)c1,4%,-1%,17*,25%,1%,46
O=C(N/N=C/c1ccsc1)c1cc2ccccc2o1,47%,-15%,62*,19%,11%,41*
CC(C)CNC(=S)N1CCC(C(=O)c2ccc3c(c2)OCCO3)CC1,37%,-1%,8,-9%,-1%,20
CCCCn1c(SCc2nnc(-c3ccccc3)o2)nc2c1c(=O)n(C)c(=O)n2C,-6%,-3%,24*,?,-3%,42
C=C(C)c1cccc(C(C)(C)NC(=O)NCC2CCCO2)c1 (centres undefined),96%,-2%,-1,7.4µM*,8%,-14
COc1cc(Cc2cnc(N)nc2N)cc(OC)c1OC,2.1µM*!,-4%,-2,1.5µM*,7%,-2
O=C(COC(=O)c1ccc2c(c1)OCO2)NCc1ccc(Cl)cc1,2%,-2%,-5,28%,19%,-15
O=C(c1ccccc1S(=O)(=O)NCc1ccccc1)N1CCCC1,15µM*,11%,11,nt,-2%,49
SMILES,Pf growth 96h,SARS PLpro yeast,Cycloheximide cs,Pf growth 48h,AMA1-RON2 inh,Shiga toxin inh
CC1(c2ccccc2)CC(C)(C)N2C(=O)Cc3cccc1c32 (centres undefined),42%[5.75 µM],-3%,-4,15µM*,4%,-14
CCn1cc(S(=O)(=O)NCc2ccc3c(c2)OCO3)cn1,12µM*,-6%,-1,22%,6%,-9
CCOC(=O)C1CCCN(C(=O)c2ccc(OC)cc2)CC1 (centres undefined),nt,nt,nt,nt,-2%,nt
CCSc1nnc2n(N)c(=O)c3ccccc3n12,35%,6%,-1,21%,nt,-9
COc1cc(Cn2c3ccc(NC(=O)NCc4ccc(F)cc4)cc3c(=O)n2C)ccc1F,nt,nt,nt,nt,0%,nt
Cn1cc(C(=O)NCC2COc3ccccc3O2)c(=O)c2cc(S(=O)(=O)N3CCCCC3)ccc21 (centres undefined),nt,14%,-7,12µM*,-17%,-22
Clc1c(-c2ccccc2)nnn1-c1ccccc1,281%,-17%,56*,266%,-4%,105*
O=C(CCCn1c(=O)[nH]c2ccsc2c1=O)Nc1ccc(F)cc1,5%,4%,-1,16%,7%,-11
COc1cccc(OCc2cc(C(=O)N3CCCC3c3ccccn3)no2)c1 (centres undefined),12%,-8%,70*,13%,-5%,62*
CC1CN(C(=O)COc2coc(CN3CCc4ccccc4C3)cc2=O)CC(C)O1 (centres undefined),-4%,0%,nt,21%,20%,nt
Cc1ccc(C)c2c1c1ccccc1n2C,8%,1%,20*,38%,-5%,42
Nc1ccc(NC(=O)NC2CCCCC2)cc1,-5%,12%,38*,84%,-17%,61*
OC(CNCc1ccccc1)(c1ccc(F)cc1)c1ccc(F)cc1,2.1µM*,1%,-4,4.7µM*,1%,4
CCOC(=O)N1CCN(Cc2nc(-c3ccc(C)cc3)no2)CC1,nt,0%,-2,8%,-2%,-3
COc1ccc(S(=O)(=O)Nc2ncccn2)cc1,-14%,-1%,9,6%,8%,17
Cc1ccc([N+](=O)[O-])cc1NC(=O)C1CCCC1,?,-1%,-3,15%,6%,-12
O=C(Nc1ccccc1)C1CCCN(S(=O)(=O)c2ccc(-n3cnnn3)cc2)C1 (centres undefined),-4%,-1%,-3,nt,6%,-10
COc1ccc(N2C(=O)[C@@H]3[C@H](C2=O)[C@H](C(=O)c2ccc(OC(C)=O)cc2)N2N=CC=C[C@@H]32)cc1,58%,-11%,14*,26%,nt,38*
CCOC(=O)C1CCN(C(=O)c2ccc(S(=O)(=O)Nc3ccccc3OC)cc2)CC1,12µM*,3%,nt,?,-7%,nt

# High-throughput results (PubChem)
